# Reference: PubChem BioAssay (NCATS)
# Results filed as inconclusive are left out. A number with no mark means an inactive call. Active and inactive are the calls of the source. The call rests on the fitted dose curve; in most records, active means well fitted cell-killing curve with a large enough effect; inconclusive means small, poorly fitted or top-dose-only effect, or effect the other way; inactive means no such curve, though single readings can be large or run the other way.
# Key:
# [1] = Quantitative High-Throughput drug screen in 47 multiple myeloma cell lines against the NCATS MIPE library collection: FR4_PLB cell viability assay (AID 1918924; further: nearly all actives have a fitted effect of over 35% in size)
# Outline: (§1)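 Approved and investigational drugs from MIPE 4.0 were added by pin tool to 500 cells per well. After 48 hours at 37C, ATP-based CellTiter-Glo luminescence indicated remaining viability.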
# [2] = Quantitative High-Throughput drug screen in 47 multiple myeloma cell lines against the NCATS MIPE library collection: Delta47_JCRB cell viability assay (AID 1918925; further: nearly all actives have a fitted effect of over 45% in size)
# Outline: (§2)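 Relative luminescence from CellTiter-Glo served as the viability signal, referenced to DMSO-treated (100%) and cell-free medium (0%) controls. Treatment lasted 48 hours at 37C with 500 cells per well.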
# [3] = Quantitative High-Throughput drug screen in 47 multiple myeloma cell lines against the NCATS MIPE library collection: EJM_DSMZ cell viability assay (AID 1918926; further: nearly all actives have a fitted effect of over 30% in size;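 on viability, % of control: 100% = DMSO-only wells and 0% = media-only wells without cells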)
# Outline: as §2
# [4] = Quantitative High-Throughput drug screen in 47 multiple myeloma cell lines against the NCATS MIPE library collection: AMO1_DSMZ cell viability assay (AID 1918927; further: nearly all actives have a fitted effect of over 30% in size;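 on viability, % of DMSO: 100% = DMSO only wells and 0% = cell-free media only wells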)
# Outline: as §2
# [5] = Quantitative High-Throughput drug screen in 47 multiple myeloma cell lines against the NCATS MIPE library collection: ARP1_JJKsccF8 cell viability assay (AID 1918928; further: nearly all actives have a fitted effect of over 40% in size)
# Outline: (§3)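 Cell viability inhibition in this qHTS is measured via ATP content (CellTiter-Glo) after 48 h drug exposure at 37 °C. Wells hold 500 cells; DMSO-treated wells define 100% and medium-only wells 0%.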
# [6] = Quantitative High-Throughput drug screen in 47 multiple myeloma cell lines against the NCATS MIPE library collection: ARD_JJKsccE7 cell viability assay (AID 1918929;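 on viability: 100% = DMSO-only wells and 0% = media-only wells without cells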)
# Outline: as §2
# [7] = Quantitative High-Throughput drug screen in 47 multiple myeloma cell lines against the NCATS MIPE library collection: Karpas620_DSMZ cell viability assay (AID 1918959); further: nearly all actives have a fitted effect of over 30% in size;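 on viability (% of DMSO): 100% = DMSO-only wells and 0% = cell-free media-only wells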
# Outline: as §1
# [8] = Quantitative High-Throughput drug screen in 47 multiple myeloma cell lines against the NCATS MIPE library collection: KMM1_JCRB cell viability assay (AID 1918960); further: nearly all actives have a fitted effect of over 30% in size
# Outline: as §3
# [9] = Quantitative High-Throughput drug screen in 47 multiple myeloma cell lines against the NCATS MIPE library collection: Karpas417_ECACC cell viability assay (AID 1918961); settings: Karpas417 myeloma viability, CellTiter-Glo ATP luminescence, 48 h; viability (% of DMSO): at 45.8 µM (top of the series);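 on viability (% of DMSO): 100% = DMSO only wells and 0% = media only wells without cells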
# Outline: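 Inhibition of cell viability is measured here. Each line was plated at 500 cells per well, treated with MIPE 4.0 drugs, kept 48 hours at 37C, then assayed for ATP content by CellTiter-Glo luminescence.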
# Potency means the concentration at half of the fitted maximal effect.
structure (smiles),measurement,setting,value
Cc1ccc(-c2ncn(-c3ccc(Nc4nccc(-c5cccc(N6CCOCC6)c5)n4)cc3)n2)cn1,Potency,[1],0.132 µM (active)
same,Potency,[2],0.105 µM (active)
same,Potency,[3],0.187 µM (active)
same,Potency,[4],0.132 µM (active)
same,Potency,[5],0.166 µM (active)
same,Potency,[6],0.105 µM (active)
same,Potency,[7],0.209 µM (active)
same,Potency,[8],0.105 µM (active)
same,Potency,[9],0.0296 µM (active)
CCN(CC)CCCCNc1ncc2cc(-c3cc(OC)cc(OC)c3)c(NC(=O)NC(C)(C)C)nc2n1,Potency,[1],20.9 µM (active)
same,Potency,[2],9.35 µM (active)
same,Potency,[3],23.5 µM (active)
same,Potency,[4],26.4 µM (active)
same,Potency,[5],23.5 µM (active)
same,Potency,[6],23.5 µM (active)
same,Potency,[7],26.4 µM (active)
same,Potency,[8],18.7 µM (active)
CCN1CCN(CC(=O)Nc2ccc(-c3cccc4c(=O)cc(N5CCOCC5)oc34)c3sc4ccccc4c23)CC1,Potency,[1],1.48 µM (active)
same,Potency,[2],0.418 µM (active)
same,Potency,[3],13.2 µM (active)
same,Potency,[5],0.264 µM (active)
same,Potency,[6],0.0118 µM (active)
same,Potency,[8],0.132 µM (active)
CC(C)C[C@H](NC(=O)CNC(=O)c1cc(Cl)ccc1Cl)B(O)O,Potency,[1],0.0833 µM (active)
same,Potency,[2],0.0469 µM (active)
same,Potency,[3],0.148 µM (active)
same,Potency,[4],0.0469 µM (active)
same,Potency,[5],0.059 µM (active)
same,Potency,[6],0.0743 µM (active)
same,Potency,[7],0.118 µM (active)
same,Potency,[8],0.0662 µM (active)
same,Potency,[9],0.0418 µM (active)
CCOc1cc2ncc(C#N)c(Nc3ccc(F)c(Cl)c3)c2cc1NC(=O)C=CCN(C)C,Potency,[1],7.43 µM (active)
same,Potency,[2],6.62 µM (active)
same,Potency,[3],5.9 µM (active)
same,Potency,[5],1.66 µM (active)
CC1(C)OC2=C(C(=O)c3ccccc3C2=O)[C@H](NCc2ccccc2)[C@H]1O,Potency,[1],2.64 µM (active)
same,Potency,[2],2.09 µM (active)
same,Potency,[3],2.35 µM (active)
same,Potency,[4],0.662 µM (active)
same,Potency,[5],5.26 µM (active)
same,Potency,[6],4.18 µM (active)
same,Potency,[7],1.48 µM (active)
same,Potency,[8],2.35 µM (active)
same,Potency,[9],1.87 µM (active)
CC=CC1=C(C(=O)O)N2C(=O)[C@H](NC(=O)[C@H](N)c3ccc(O)cc3)[C@@H]2SC1,Potency,[1],inactive
same,Potency,[2],inactive
same,Potency,[3],inactive
same,Potency,[4],8.33 µM (active)
same,Potency,[5],inactive
same,Potency,[7],14.8 µM (active)
same,Potency,[8],inactive
same,Potency,[9],inactive
COc1cc2ncn(-c3cc(OCc4ccccc4C(F)(F)F)c(C(N)=O)s3)c2cc1OC,Potency,[1],5.26 µM (active)
same,Potency,[2],7.43 µM (active)
same,Potency,[3],2.64 µM (active)
same,Potency,[4],0.743 µM (active)
same,Potency,[6],0.935 µM (active)
same,Potency,[7],0.235 µM (active)
same,Potency,[8],0.469 µM (active)
same,Potency,[9],13.2 µM (active)
CN(C)CC=CC(=O)Nc1cc2c(Nc3ccc(F)c(Cl)c3)ncnc2cc1O[C@H]1CCOC1,Potency,[1],14.8 µM (active)
same,Potency,[2],3.72 µM (active)
same,Potency,[3],16.6 µM (active)
same,Potency,[4],0.935 µM (active)
same,Potency,[5],18.7 µM (active)
same,Potency,[6],5.26 µM (active)
same,Potency,[7],2.64 µM (active)
same,Potency,[8],3.72 µM (active)
CC(NCc1ccc2c(c1)nc(NC(=O)c1ccc(-c3cn[nH]c3)s1)n2CC(C)(C)O)C(C)(C)C (stereo not given),Potency,[1],0.372 µM (active)
same,Potency,[2],0.0833 µM (active)
same,Potency,[3],0.372 µM (active)
same,Potency,[4],0.166 µM (active)
same,Potency,[5],0.418 µM (active)
same,Potency,[6],0.296 µM (active)
same,Potency,[7],0.264 µM (active)
same,Potency,[8],0.235 µM (active)
COc1ccc(CC2c3cc(OC)c(OC)cc3CC[N+]2(C)CCC(=O)OCCCCCOC(=O)CC[N+]2(C)CCc3cc(OC)c(OC)cc3C2Cc2ccc(OC)c(OC)c2)cc1OC (stereo not given),viability (% of DMSO control),[1],122% [at 5.15 µM]
same,Potency,[2],3.28 µM (active)
same,"viability, % of control",[3],94.3% [at 5.15 µM]
same,"viability, % of DMSO",[4],97.7% [at 5.15 µM]
same,viability,[6],97.8% [at 5.15 µM]
same,viability (% of DMSO),[7],107% [at 5.15 µM]
same,viability (% of DMSO),[8],84% [at 5.15 µM]
C=CC(=O)Nc1cc2c(Nc3ccc(F)c(Cl)c3)ncnc2cc1OCCCN1CCOCC1,Potency,[1],14.8 µM (active)
same,Potency,[2],2.96 µM (active)
same,Potency,[3],7.43 µM (active)
same,Potency,[5],5.9 µM (active)
CC(=O)OCCN1C(=O)c2c(C)nc3ccc(S(=O)(=O)N4CCOCC4)cc3c2C1=O,Potency,[1],inactive
same,Potency,[2],inactive
same,Potency,[3],inactive
same,Potency,[4],inactive
same,Potency,[5],inactive
same,Potency,[6],inactive
same,Potency,[7],inactive
same,Potency,[8],inactive
same,viability (% of DMSO),[9],109% (active)
O=C(C=Cc1cccc(S(=O)(=O)Nc2ccccc2)c1)NO,Potency,[1],1.52 µM (active)
same,Potency,[2],1.71 µM (active)
same,Potency,[3],6.05 µM (active)
same,Potency,[4],0.855 µM (active)
same,Potency,[5],0.96 µM (active)
same,Potency,[6],1.08 µM (active)
same,Potency,[7],2.41 µM (active)
same,Potency,[8],1.08 µM (active)
same,Potency,[9],1.08 µM (active)
COc1ccc(CC2SC(=O)NC2=O)cc1C(=O)NCc1ccc(C(F)(F)F)cc1 (stereo not given),Potency,[1],inactive
same,Potency,[2],inactive
same,Potency,[3],inactive
same,Potency,[4],inactive
same,Potency,[5],inactive
CNC(=O)c1nn(C)c2c1C(C)(C)Cc1cnc(Nc3ccc(N4CCN(C)CC4)cc3)nc1-2,Potency,[1],1.66 µM (active)
same,Potency,[2],1.05 µM (active)
same,Potency,[3],2.64 µM (active)
same,Potency,[4],1.18 µM (active)
same,Potency,[5],4.69 µM (active)
same,Potency,[6],3.32 µM (active)
same,Potency,[7],4.69 µM (active)
same,Potency,[8],0.935 µM (active)
same,Potency,[9],0.833 µM (active)
